Results from the supplement of paper PMC8975748.
Where a name gives a salt, the structure may show the parent alone.

These compounds were tested on Saccharomyces cerevisiae BY4741 SeMeCo community (assay: z-score of subpopulation abundance vs DMSO median, subpopulation auxotrophic for LUM; higher = larger share of this subpopulation than in DMSO controls). Details: 10 µM; 24 h; SM minimal medium; subpopulation (auxotrophy): LUM.
Procedure: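 Fluorescent four-plasmid SeMeCo (self-establishing metabolically cooperating S. cerevisiae BY4741 community; plasmids pH-mRuby2, pL-mWasabi, pU-eCFP, pM-TagRFP657) was grown 24 h in minimal SM medium with each Selleck FDA-approved drug at 10 µM in 384-well plates. Cells were fixed and imaged by high-content confocal microscopy. For each auxotrophic subpopulation (and the prototroph), a z-score gives the deviation from the DMSO vehicle-control population median.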
With NCC(O)c1ccc(O)cc1 (racemic) [(+,-)-Octopamine HCl] the “z-score of subpopulation abundance” value was 0.58. In the case of COC(=O)C1=CCCN(C)C1 [Arecoline HBr], the “z-score of subpopulation abundance” value is reported as 0.07. CN1[C@@H]2C[C@@H](OC(=O)[C@H](CO)c3ccccc3)C[C@H]1[C@@H]1O[C@@H]12 [Scopolamine HBr] was tested, and the “z-score of subpopulation abundance” value was -0.9. CN1C(=O)COc2c(C(=O)NC3CN4CCC3CC4)cc(Cl)cc21 (stereo not given) [Azasetron HCl] was tested, and the “z-score of subpopulation abundance” value was -0.38. CN1[C@@H]2CC[C@H]1C[C@@H](OC(=O)[C@H](CO)c1ccccc1)C2 [Hyoscyamine] was tested, and the “z-score of subpopulation abundance” value was -0.43. In the case of N[C@@H]1C[C@H]1c1ccccc1 [Tranylcypromine (2-PCPA) HCl], the “z-score of subpopulation abundance” value is reported as -0.84. In the case of COc1ccc(C(CN(C)C)C2(O)CCCCC2)cc1 (stereo not given) [Venlafaxine HCl], the “z-score of subpopulation abundance” value is reported as 1.02. In the case of CC[C@@H](C(N)=O)N1CCCC1=O [Levetiracetam], the “z-score of subpopulation abundance” value is reported as -0.55. For CCN(C)C(=O)Oc1cccc([C@H](C)N(C)C)c1 [Rivastigmine Tartrate], the “z-score of subpopulation abundance” value was -0.01. With CC(C)N(CCC(C(N)=O)(c1ccccc1)c1ccccn1)C(C)C (stereo not given) [Disopyramide] the “z-score of subpopulation abundance” value was 0.92. In the case of CN[C@@H]1[C@@H](O)[C@@H](O[C@@H]2[C@@H](O)[C@H](O[C@H]3O[C@H](CN)CC[C@H]3N)[C@@H](N)C[C@H]2N)OC[C@]1(C)O.CN[C@@H]1[C@@H](O)[C@@H](O[C@@H]2[C@@H](O)[C@H](O[C@H]3O[C@H]([C@@H](C)N)CC[C@H]3N)[C@@H](N)C[C@H]2N)OC[C@]1(C)O.CN[C@@H]1[C@@H](O)[C@@H](O[C@@H]2[C@@H](O)[C@H](O[C@H]3O[C@H]([C@@H](C)NC)CC[C@H]3N)[C@@H](N)C[C@H]2N)OC[C@]1(C)O [Gentamicin Sulfate], the “z-score of subpopulation abundance” value is reported as -0.47. With CCOC(=O)Nc1ccc(NCc2ccc(F)cc2)cc1N [Retigabine] the “z-score of subpopulation abundance” value was -0.25. In the case of CCCN1C[C@H](CSC)C[C@@H]2c3cccc4[nH]cc(c34)C[C@H]21 [Pergolide Mesylate], the “z-score of subpopulation abundance” value is reported as -0.65. With C[N+](C)(C)CCCCCCCCCC[N+](C)(C)C [Decamethonium Bromide] the “z-score of subpopulation abundance” value was 0.08. For COc1ccc(C=O)cc1 [p-Anisaldehyde], the “z-score of subpopulation abundance” value was -0.69. With O=C(O[C@H]1C[C@H]2CC[C@@H](C1)[N+]21CCCC1)C(O)(c1ccccc1)c1ccccc1 [Trospium chloride] the “z-score of subpopulation abundance” value was -0.13. COc1ccc2c(c1)[C@]13CCCC[C@@H]1[C@H](C2)N(C)CC3 [Dextromethorphan hydrobromide hydrate] was tested, and the “z-score of subpopulation abundance” value was -0.51. In the case of CC(C)(O)C(Cl)(Cl)Cl [Chlorobutanol], the “z-score of subpopulation abundance” value is reported as 0.26. CC[C@H]1[C@@H]2C[C@H]3[C@@H]4N(C)c5ccccc5[C@]45C[C@@H]([C@@H]2[C@H]5O)N3[C@@H]1O [Ajmaline] was tested, and the “z-score of subpopulation abundance” value was -0.35. With O=c1cccc2n1C[C@@H]1CNC[C@H]2C1 [Cytisine] the “z-score of subpopulation abundance” value was -0.47. In the case of Oc1cccc2cccnc12 [8-Hydroxyquinoline], the “z-score of subpopulation abundance” value is reported as -0.89. For CNC1CC(N)C(O)C(OC2OC(CO)C(O)C3OC4(OC(C(N)CO)C(O)C(O)C4O)OC23)C1O (stereo not given) [Hygromycin B], the “z-score of subpopulation abundance” value was -0.17. With CN(C)[C@@H]1C(=O)C(C(N)=O)=C(O)[C@@]2(O)C(=O)C3=C(O)c4c(O)cccc4[C@@](C)(O)[C@H]3C[C@@H]12 [Tetracycline HCl] the “z-score of subpopulation abundance” value was -0.52. In the case of NCCc1c[nH]c2ccc(O)cc12 [Serotonin HCl], the “z-score of subpopulation abundance” value is reported as -0.88. With CN(C)[C@@H]1C(=O)C(C(N)=O)=C(O)[C@@]2(O)C(=O)C3=C(O)c4c(O)ccc(Cl)c4[C@@](C)(O)[C@H]3C[C@@H]12 [Chlortetracycline HCl] the “z-score of subpopulation abundance” value was -0.67. In the case of CCN(CC)CCOC(=O)C(O)(c1ccccc1)c1ccccc1 [Benactyzine hydrochloride], the “z-score of subpopulation abundance” value is reported as -0.06. In the case of C[C@@H]1CC[C@H]2[C@@H](C)C(=O)O[C@@H]3O[C@@]4(C)CC[C@@H]1[C@]32OO4 [Artemisinin], the “z-score of subpopulation abundance” value is reported as -0.97. In the case of O=c1[nH]c2ccccc2n1CCCN1CCC(n2c(=O)[nH]c3cc(Cl)ccc32)CC1 [Domperidone], the “z-score of subpopulation abundance” value is reported as -0.33. In the case of CN1[C@@H]2CC[C@H]1C[C@@H](OC(=O)C(CO)c1ccccc1)C2 (stereo not given in full) [Atropine sulfate monohydrate], the “z-score of subpopulation abundance” value is reported as 0.28. With CC(NC(C)(C)C)C(=O)c1cccc(Cl)c1 (stereo not given) [Amfebutamone (Bupropion) HCl] the “z-score of subpopulation abundance” value was -0.86. With C#C[C@]1(O)C=C[C@H]2[C@@H]3CCC4=CC(=O)CC[C@@H]4[C@H]3CC[C@@]21CC [Gestodene] the “z-score of subpopulation abundance” value was 0.24. In the case of CC[C@H]1CN2CC[C@]3(C(=O)Nc4ccccc43)[C@@H]2C[C@@H]1/C(=C\OC)C(=O)OC [Rhynchophylline], the “z-score of subpopulation abundance” value is reported as -0.36. With Cn1cc(C2=C(c3cn(C4CCN(Cc5ccccn5)CC4)c4ccccc34)C(=O)NC2=O)c2ccccc21 the “z-score of subpopulation abundance” value was -0.2. With CCCCCCCCCCCCCCCC[n+]1ccccc1 [Cetylpyridinium Chloride] the “z-score of subpopulation abundance” value was 7.62. In the case of CN(C)[C@@H]1C(=O)C(C(N)=O)=C(O)[C@@]2(O)C(=O)C3=C(O)c4c(O)cccc4[C@@](C)(O)[C@H]3[C@H](O)[C@@H]12 [Oxytetracycline (Terramycin)], the “z-score of subpopulation abundance” value is reported as 0.18. With CCN1CC2(OC(=O)c3ccccc3NC(C)=O)CCC(OC)C34C1C(CC23)C1(O)CC(OC)C2CC4C1(O)C2OC (stereo not given) [Lappaconitine] the “z-score of subpopulation abundance” value was 0.98. For Nc1nc(N)nc(NC2CC2)n1 [Cyromazine], the “z-score of subpopulation abundance” value was 0.89. For C=CC[C@]1(O)CC[C@H]2[C@@H]3CCC4=CC(=O)CCC4=C3C=C[C@@]21C [Altrenogest], the “z-score of subpopulation abundance” value was -0.14. With COc1ccc(C(CN(C)C)C2(O)CCCCC2)cc1 (stereo not given) [Venlafaxine] the “z-score of subpopulation abundance” value was 0. Nc1ccncc1 [4-Aminopyridine] was tested, and the “z-score of subpopulation abundance” value was 0.34.
